Source: PubChem BioAssay (EPA / NIEHS)
Activity calls are given as the source filed them. How the source made its calls: active means hit-call score of the fitted dose curve at least 0.9, where 1 is the maximum; inactive means score below 0.9.

Legend:
Conditions in all cases: mRNA level, 48 h; actives raise or lower the signal
[1] = read-out: MicroRNA 122 (MIR122), gene 406906; assay: LTEA_HepaRG_MIR122: Life Technologies and Expression Analysis (LTEA) Assay for MicroRNA 122 (MIR122) using HepaRG (AID 2283516); further: the transcript read is the microRNA miR-122
How it was run: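 HepaRG plated 48 h, switched to serum-free induction medium, then treated in duplicate for 48 h (100 uM top, half-log steps, 0.5% DMSO vehicle). RNA isolated, qRT-PCR performed, concentration-response fitted both directions relative to DMSO.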

[2] = read-out: matrix metalloproteinase-10 (MMP10), MMP10 (gene 4319); assay: LTEA_HepaRG_MMP10: Life Technologies and Expression Analysis (LTEA) Assay for matrix metalloproteinase-10 (MMP10) using HepaRG (AID 2283517)
How it was run: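 Gain or loss of MMP10 mRNA is fitted relative to the 0.5% DMSO vehicle. The human hepatic line HepaRG receives a 48-hour serum-free exposure, in duplicate, with a maximum concentration of 100 uM.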

MYC, MYC (gene 4609) = assay: LTEA_HepaRG_MYC: Life Technologies and Expression Analysis (LTEA) Assay for MYC using HepaRG (AID 2283518)
How it was run: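 MYC transcript changes, up or down relative to 0.5% DMSO, from TaqMan qRT-PCR normalized to three housekeeping genes. Human HepaRG cultures received chemicals for 48 h at eight half-log concentrations up to 100 uM, in duplicate.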

[3] = read-out: matrix metalloproteinase-3 (MMP3), MMP3 (gene 4314); assay: LTEA_HepaRG_MMP3: Life Technologies and Expression Analysis (LTEA) Assay for matrix metalloproteinase-3 (MMP3) using HepaRG (AID 2283519)
How it was run: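 HepaRG, human; 48 h dosing, 8 conc. (max 100 uM, half-log), duplicate, 0.5% DMSO. Readout: MMP3 transcript by Fluidigm TaqMan qRT-PCR, ACTB/GAPDH/POLR2A-normalised. Gain or loss fitted vs DMSO.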

[4] = read-out: Paternally Expressed 10 (PEG10), PEG10 (gene 23089); assay: LTEA_HepaRG_PEG10: Life Technologies and Expression Analysis (LTEA) Assay for Paternally Expressed 10 (PEG10) using HepaRG (AID 2283520)
How it was run: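 HepaRG, 48 h post-plating → serum-free induction medium → 48 h chemical exposure (duplicate, 8-pt, max 100 uM, half-log, 0.5% DMSO) → lysis in RLT → TaqMan qRT-PCR for PEG10, ACTB/GAPDH/POLR2A normalisation.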

[5] = read-out: Nuclear factor NF-kappa-B p105 subunit (Homo sapiens) (UniProt P19838); assay: LTEA_HepaRG_NFKB1: Life Technologies and Expression Analysis (LTEA) Assay for Nuclear Factor Kappa B Subunit 1 (NFKB1) using HepaRG (AID 2283521)
How it was run: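 Differentiated human HepaRG cells in serum-free induction medium with 0.5% DMSO were exposed for 48 h to eight half-log concentrations, top 100 uM, in duplicate. NFKB1 mRNA measured by Fluidigm TaqMan qRT-PCR, normalised to ACTB, GAPDH and POLR2A; bidirectional fit versus DMSO.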

[6] = read-out: Protein phosphatase 2A (PPP2R4), PTPA (gene 5524); assay: LTEA_HepaRG_PPP2R4: Life Technologies and Expression Analysis (LTEA) Assay for Protein phosphatase 2A (PPP2R4) using HepaRG (AID 2283522)
How it was run: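 Readout is PPP2R4 transcript level by microfluidic qRT-PCR after 48 h chemical treatment of human HepaRG liver cells. Concentrations spanned 100 uM downward in half-log steps; gain or loss of signal was fitted relative to DMSO.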

[7] = read-out: Phosphatase and tensin (PTEN), PTEN (gene 5728); assay: LTEA_HepaRG_PTEN: Life Technologies and Expression Analysis (LTEA) Assay for Phosphatase and tensin (PTEN) using HepaRG (AID 2283523)
How it was run: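 Read-out is PTEN transcript level by multiplexed TaqMan qRT-PCR after 48 h chemical treatment of human HepaRG cultures in serum-free induction medium. Concentrations spanned 100 uM downward in half-log steps, 0.5% DMSO throughout; activity fitted in both directions against vehicle.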

[8] = read-out: solute carrier (SLC22A1), SLC22A1 (gene 6580); assay: LTEA_HepaRG_SLC22A1: Life Technologies and Expression Analysis (LTEA) Assay for solute carrier (SLC22A1) using HepaRG (AID 2283524)
How it was run: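 HepaRG (human liver line), 48 h dosing in serum-free induction medium; 8 conc., half-log down from 100 uM, 0.5% DMSO vehicle, duplicates. Endpoint: SLC22A1 mRNA, qRT-PCR, housekeeping-normalized; gain/loss fit vs DMSO.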

[9] = read-out: Pyruvate Dehydrogenase Kinase 4 (PDK4), PDK4 (gene 5166); assay: LTEA_HepaRG_PDK4: Life Technologies and Expression Analysis (LTEA) Assay for Pyruvate Dehydrogenase Kinase 4 (PDK4) using HepaRG (AID 2283525)
How it was run: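 In this multiplexed human HepaRG expression assay, cells are treated 48 h with test chemicals across an eight-point range starting at 100 uM. PDK4 mRNA changes, normalized to ACTB/GAPDH/POLR2A, are fitted in both directions relative to vehicle.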

[10] = read-out: Nuclear factor erythroid 2-related factor 2 (Homo sapiens) (UniProt Q16236); assay: LTEA_HepaRG_NFE2L2: Life Technologies and Expression Analysis (LTEA) Assay for Nuclear factor erythroid 2-related factor 2 (NFE2L2) Transcription Factor using HepaRG (AID 2283527)
How it was run: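 Transcript level of NFE2L2 is the read-out, measured by microfluidic TaqMan qRT-PCR and normalized to three housekeeping genes. Human HepaRG cultures received test chemical for 48 h at up to 100 uM in half-log steps. Gain or loss of signal is fitted relative to 0.5% DMSO.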

[11] = read-out: succinate dehydrogenase complex iron sulfur subunit B (SDHB), SDHB (gene 6390); assay: LTEA_HepaRG_SDHB: Life Technologies and Expression Analysis (LTEA) Assay for succinate dehydrogenase complex iron sulfur subunit B (SDHB) using HepaRG (AID 2283528)
How it was run: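 HepaRG cells (~100,000/well, plated 48 h) exposed in duplicate for 48 h in serum-free induction medium to 8-point half-log series from 100 uM in 0.5% DMSO; mRNA by qRT-PCR normalised to ACTB, GAPDH, POLR2A; bidirectional fit versus DMSO.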

[12] = read-out: Signal transducer and activator of transcription 3 (Homo sapiens) (UniProt P40763); assay: LTEA_HepaRG_STAT3: Life Technologies and Expression Analysis (LTEA) Assay for Signal transducer and activator of transcription (STAT3) using HepaRG (AID 2283529)
How it was run: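 Read-out is STAT3 mRNA level by qRT-PCR, normalized to three housekeeping genes, in human HepaRG liver cells treated for 48 h. Concentrations ran from 100 uM downward in half-log steps; curves were fitted for gain or loss relative to 0.5% DMSO.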

[13] = read-out: solute carrier (SLCO1B1), SLCO1B1 (gene 10599); assay: LTEA_HepaRG_SLCO1B1: Life Technologies and Expression Analysis (LTEA) Assay for solute carrier (SLCO1B1) using HepaRG (AID 2283530)
How it was run: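 SLCO1B1 transcript levels were quantified by TaqMan qRT-PCR using three housekeeping genes for normalization. This followed 48 h chemical exposure (100 uM top, half-log, 8 points, 0.5% DMSO) of HepaRG liver cells, with gain or loss fitted relative to DMSO.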

[14] = read-out: sulfotransferase 2A1 (SULT2A1), SULT2A1 (gene 6822); assay: LTEA_HepaRG_SULT2A1: Life Technologies and Expression Analysis (LTEA) Assay for sulfotransferase 2A1 (SULT2A1) using HepaRG (AID 2283531)
How it was run: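 Expression change of SULT2A1, by qRT-PCR with three housekeeping-gene normalization, was scored bidirectionally versus DMSO. Cells: differentiated HepaRG, dosed in duplicate for 48 h across 8 points, highest 100 µM, half-log dilution, 0.5% DMSO.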

[15] = read-out: Transforming Growth Factor (TGFA), TGFA (gene 7039); assay: LTEA_HepaRG_TGFA: Life Technologies and Expression Analysis (LTEA) Assay for Transforming Growth Factor (TGFA) using HepaRG (AID 2283532)
How it was run: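 HepaRG (human liver line), 48 h exposure, 8 conc. half-log down from 100 uM, 0.5% DMSO vehicle, duplicates; serum-free induction medium. TGFA mRNA by TaqMan qRT-PCR, ACTB/GAPDH/POLR2A normalization; gain/loss fit vs DMSO.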

[16] = read-out: Transforming Growth Factor (TGFB1), TGFB1 (gene 7040); assay: LTEA_HepaRG_TGFB1: Life Technologies and Expression Analysis (LTEA) Assay for Transforming Growth Factor (TGFB1) Transporter using HepaRG (AID 2283533)
How it was run: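 TGFB1 transcript measured by qRT-PCR with normalisation to three housekeeping genes (ACTB, GAPDH, POLR2A); human HepaRG line treated in duplicate for 48 hr with an 8-point series topping at 100 uM, 0.5% DMSO vehicle, bidirectionally fitted.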

TIMP1, TIMP1 (gene 7076) = assay: LTEA_HepaRG_TIMP1: Life Technologies and Expression Analysis (LTEA) Assay for TIMP1 using HepaRG (AID 2283534);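 further: TaqMan qRT-PCR signal normalized to ACTB GAPDH and POLR2A housekeeping genes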
How it was run: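 Bidirectional change in TIMP1 transcript versus 0.5% DMSO, measured by TaqMan qRT-PCR with three housekeeping genes for normalization. HepaRG human liver cells dosed 48 h in duplicate, top concentration 100 uM with half-log dilutions.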

[17] = read-out: Tumor necrosis factor receptor 1 (TNFRSF1A), TNFRSF1A (gene 7132); assay: LTEA_HepaRG_TNFRSF1A: Life Technologies and Expression Analysis (LTEA) Assay for Tumor necrosis factor receptor 1 (TNFRSF1A) using HepaRG (AID 2283535)
How it was run: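 mRNA measured by qRT-PCR (TaqMan, Fluidigm arrays) against ACTB/GAPDH/POLR2A housekeepers after 48 h chemical exposure of HepaRG cells. Top concentration 100 uM, half-log 8-point series, duplicates; vehicle 0.5% DMSO, both fit directions.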

[18] = read-out: NAD(P)H dehydrogenase [quinone] 1 (NQO1), NQO1 (gene 1728); assay: LTEA_HepaRG_NQO1: Life Technologies and Expression Analysis (LTEA) Assay for NAD(P)H dehydrogenase [quinone] 1 (NQO1) using HepaRG (AID 2283526)
How it was run: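 HepaRG, 48 h post-plating → serum-free induction medium → test chemical 48 h (duplicate, 100 uM top, half-log x8, 0.5% DMSO) → RNA isolation → qRT-PCR, ACTB/GAPDH/POLR2A normalization; bidirectional curve fit vs DMSO baseline.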

Measured: AC50

Signal transducer and activator of transcription 3 (Homo sapiens), sequence (P40763 whole entry, looked up): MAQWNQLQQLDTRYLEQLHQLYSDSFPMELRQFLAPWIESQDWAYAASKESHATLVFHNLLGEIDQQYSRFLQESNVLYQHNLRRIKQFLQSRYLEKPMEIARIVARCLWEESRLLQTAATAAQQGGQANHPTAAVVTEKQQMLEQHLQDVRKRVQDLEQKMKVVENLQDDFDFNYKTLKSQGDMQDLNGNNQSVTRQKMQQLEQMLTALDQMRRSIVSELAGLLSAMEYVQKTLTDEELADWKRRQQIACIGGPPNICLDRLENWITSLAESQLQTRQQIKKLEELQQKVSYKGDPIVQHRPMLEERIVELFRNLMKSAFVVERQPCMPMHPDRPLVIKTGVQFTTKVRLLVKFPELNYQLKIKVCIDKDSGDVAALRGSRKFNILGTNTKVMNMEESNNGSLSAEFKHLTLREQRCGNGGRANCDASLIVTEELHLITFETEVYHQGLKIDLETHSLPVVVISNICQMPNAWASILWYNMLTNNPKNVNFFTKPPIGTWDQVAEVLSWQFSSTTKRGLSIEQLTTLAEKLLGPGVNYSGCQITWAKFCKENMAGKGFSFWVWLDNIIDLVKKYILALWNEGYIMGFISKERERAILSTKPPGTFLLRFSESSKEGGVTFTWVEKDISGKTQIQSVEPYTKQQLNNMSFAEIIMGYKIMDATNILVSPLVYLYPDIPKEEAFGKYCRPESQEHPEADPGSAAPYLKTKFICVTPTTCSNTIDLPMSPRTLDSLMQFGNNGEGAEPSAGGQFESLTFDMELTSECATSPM
Nuclear factor erythroid 2-related factor 2 (Homo sapiens), sequence (Q16236 whole entry, looked up): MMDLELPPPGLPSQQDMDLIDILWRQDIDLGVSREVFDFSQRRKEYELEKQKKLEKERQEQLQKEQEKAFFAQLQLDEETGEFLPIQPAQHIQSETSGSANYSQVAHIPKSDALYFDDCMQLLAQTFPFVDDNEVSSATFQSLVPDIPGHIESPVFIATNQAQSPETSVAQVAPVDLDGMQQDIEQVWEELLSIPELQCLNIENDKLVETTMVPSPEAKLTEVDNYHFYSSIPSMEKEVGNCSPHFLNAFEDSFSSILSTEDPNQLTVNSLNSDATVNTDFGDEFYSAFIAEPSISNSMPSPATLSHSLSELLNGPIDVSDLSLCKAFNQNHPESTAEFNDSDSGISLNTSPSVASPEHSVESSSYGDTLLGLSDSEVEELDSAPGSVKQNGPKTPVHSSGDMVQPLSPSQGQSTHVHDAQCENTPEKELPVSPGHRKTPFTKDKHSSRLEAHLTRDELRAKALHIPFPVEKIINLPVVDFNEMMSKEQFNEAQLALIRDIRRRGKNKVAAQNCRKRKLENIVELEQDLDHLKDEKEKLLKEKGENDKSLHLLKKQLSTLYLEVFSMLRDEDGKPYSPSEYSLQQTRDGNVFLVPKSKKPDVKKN
Nuclear factor NF-kappa-B p105 subunit (Homo sapiens), sequence (P19838 whole entry, looked up): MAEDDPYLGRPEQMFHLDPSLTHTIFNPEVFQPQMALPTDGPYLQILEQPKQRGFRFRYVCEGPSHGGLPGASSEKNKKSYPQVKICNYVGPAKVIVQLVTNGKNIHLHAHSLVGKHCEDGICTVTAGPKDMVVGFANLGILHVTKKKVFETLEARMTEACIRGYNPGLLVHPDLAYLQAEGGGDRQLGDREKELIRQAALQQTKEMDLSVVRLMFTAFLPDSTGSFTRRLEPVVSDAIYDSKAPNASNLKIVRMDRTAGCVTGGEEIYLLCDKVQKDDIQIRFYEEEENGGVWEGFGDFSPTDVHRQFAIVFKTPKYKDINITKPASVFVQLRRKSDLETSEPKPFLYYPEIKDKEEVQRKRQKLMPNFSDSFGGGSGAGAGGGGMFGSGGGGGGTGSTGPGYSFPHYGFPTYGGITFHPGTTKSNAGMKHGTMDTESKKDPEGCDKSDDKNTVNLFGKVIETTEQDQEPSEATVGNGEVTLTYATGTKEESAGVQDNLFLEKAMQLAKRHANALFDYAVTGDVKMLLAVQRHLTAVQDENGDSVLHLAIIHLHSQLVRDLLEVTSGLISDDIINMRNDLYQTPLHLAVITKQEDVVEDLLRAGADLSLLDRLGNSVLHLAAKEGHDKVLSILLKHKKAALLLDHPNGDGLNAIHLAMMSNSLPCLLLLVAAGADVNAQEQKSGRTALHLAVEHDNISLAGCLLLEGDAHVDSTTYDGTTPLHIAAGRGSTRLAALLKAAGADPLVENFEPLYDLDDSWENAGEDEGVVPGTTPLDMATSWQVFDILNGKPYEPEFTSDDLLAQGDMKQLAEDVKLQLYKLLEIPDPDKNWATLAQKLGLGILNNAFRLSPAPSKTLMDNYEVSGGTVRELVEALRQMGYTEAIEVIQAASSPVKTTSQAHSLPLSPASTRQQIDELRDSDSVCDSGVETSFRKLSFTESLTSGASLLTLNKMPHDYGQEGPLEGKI

CS(=O)(=O)c1ccc([C@@H](C[C@H]2CCC(=O)C2)C(=O)Nc2cnccn2)cc1Cl
inactive: [2] | [4] | [11] | [14] | TIMP1, TIMP1 (gene 7076)
active: [1] 1.41 µM | MYC, MYC (gene 4609) 1.14 µM | [3] 1.16 µM | [5] 1.38 µM | [6] 0.49 µM | [7] 10.1 µM | [8] 2.77 µM | [9] 0.913 µM | [10] 0.738 µM | [12] 50 µM | [13] 1.01 µM | [15] 0.938 µM | [16] 1.22 µM | [17] 14.8 µM

Nc1nc(Cl)nc2c1ncn2[C@H]1C[C@H](O)[C@@H](CO)O1
inactive: MYC, MYC (gene 4609) | [5] | [10] | [11] | [12] | TIMP1, TIMP1 (gene 7076)
active: [1] 1.55 µM | [2] 1.72 µM | [3] 3.75 µM | [4] 0.636 µM | [6] 1.92 µM | [7] 3.12 µM | [8] 0.811 µM | [9] 0.452 µM | [13] 0.999 µM | [14] 2.81 µM | [15] 0.2 µM | [16] 0.365 µM | [17] 0.732 µM

C=CCCCCCCCCCCCC
inactive: [1] | [2] | MYC, MYC (gene 4609) | [3] | [4] | [5] | [6] | [7] | [8] | [9] | [10] | [11] | [12] | [13] | [14] | [15] | [16] | TIMP1, TIMP1 (gene 7076) | [17]

O=[Si]=O
inactive: [1] | [2] | MYC, MYC (gene 4609) | [3] | [4] | [5] | [6] | [7] | [8] | [9] | [10] | [11] | [12] | [13] | [14] | [15] | [16] | TIMP1, TIMP1 (gene 7076) | [17]

Nc1nc(=S)c2[nH]cnc2[nH]1
active: [1] 11.9 µM | MYC, MYC (gene 4609) 11.4 µM | [4] 7.2 µM | [10] 26.6 µM | [13] 11.4 µM | [14] 11.4 µM
inactive: [2] | [3] | [6] | [7] | [9] | [18] | [11] | [12] | [15] | [16] | TIMP1, TIMP1 (gene 7076) | [17]

O=C(Oc1ccccc1)c1cccc(C(=O)Oc2ccccc2)c1
inactive: [1] | [2] | MYC, MYC (gene 4609) | [3] | [4] | [6] | [7] | [8] | [9] | [10] | [11] | [12] | [13] | [14] | [15] | [16] | TIMP1, TIMP1 (gene 7076) | [17]

CC(=O)O
inactive: [1] | [2] | MYC, MYC (gene 4609) | [3] | [4] | [6] | [7] | [8] | [9] | [18] | [10] | [11] | [12] | [13] | [14] | [15] | [16] | TIMP1, TIMP1 (gene 7076) | [17]

CC(C)c1cccc(C(C)C)c1NC(=O)NS(=O)(=O)c1cc(C(C)(C)O)co1
inactive: [1] | [2] | MYC, MYC (gene 4609) | [3] | [4] | [6] | [7] | [8] | [9] | [18] | [10] | [11] | [12] | [13] | [14] | [15] | [16] | TIMP1, TIMP1 (gene 7076) | [17]
